Source: PubChem BioAssay (Tox21)
Results filed as inconclusive are left out. The source made the active and inactive calls. Unless noted, the call rests on the fitted dose curve.

How the values were obtained:
[1] = Nuclear factor erythroid 2-related factor 2/antioxidant responsive element (Nrf2/ARE) small molecule agonists: qHTS cell viability counter screen in human keratinocytes (AID 1919968; active means well fitted curve in the direction sought with a large enough effect in the repeat runs; an effect the other way counts as inactive or inconclusive; further: nearly all actives have a fitted effect of over 55% in size)
Procedure, shortened: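 Cytotoxicity was multiplexed with the Nrf2/ARE luciferase assay in the same wells. Stably transfected HaCaT keratinocytes were treated with test compounds for 23 h at 37 C. Cell viability was then measured by CellTiter-Fluor fluorescence.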

[2] = Nuclear factor erythroid 2-related factor 2/antioxidant responsive element (Nrf2/ARE) small molecule agonists: luciferase reporter gene qHTS assay in human keratinocytes (AID 1919969); further: nearly all actives have a fitted effect of over 35% in size
[3] = biological target: Gonadotropin-releasing hormone receptor (Homo sapiens) (UniProt P30968); test: Human gonadotropin-releasing hormone receptor (GnRHR) small molecule agonists, calcium flux assay in GnRHR-HEK293 cells (AID 1920063); further: nearly all actives have a fitted effect of over 35% in size
Procedure, shortened: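 Agonist activity was measured as intracellular calcium flux in HEK293 cells engineered to stably express human GnRHR. After dye loading for 1 hour at 37 C, compounds in DMSO were added and fluorescence was followed for 3 minutes.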

[4] = biological target: KiSS-1 receptor (Homo sapiens) (UniProt Q969F8); test: Human kisspeptin (KISS1R) small molecule agonists, calcium flux assay in KISS1R-HEK293 cells (AID 1920064; active means well fitted curve in the direction sought with a large enough effect in the repeat runs; an effect the other way counts as inactive or inconclusive)
Procedure, shortened: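 Agonist activity is monitored as intracellular calcium rise in engineered HEK293 cells carrying human KISS1R. Cells are dye-loaded for 1 h at 37 C before compound addition, and fluorescence is recorded for 3 min.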

[5] = G protein-coupled receptor (GPCR) small molecule agonists, calcium flux assay: HEK293 wild type cell line counter screen (AID 1920065)
Procedure, shortened: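 Seed cells, incubate 18 h (37 C, 5% CO2); add calcium dye, 1 h at 37 C; pin-transfer compounds, ATP control or DMSO; read fluorescence 480/540 nm each second for 3 min.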

[6] = p53 small molecule agonists, cell-based qHTS assay with rat liver microsomes (AID 1963578)
Procedure, shortened: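 Metabolic activation by rat liver microsomes and NADPH, each 0.5 mg/mL final, added right after compounds to p53RE-bla reporter cells (4,000/well, plated 5 h earlier). 16 h at 37 C, then LiveBLAzer substrate for 2 h at room temperature in the dark; fluorescence read-out.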

[7] = p53 small molecule agonists, cell-based qHTS assay with human liver microsomes: qHTS cell viability counter screen (AID 1963579); further: nearly all actives have a fitted effect of over 45% in size
Procedure, shortened: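 Metabolic activation used human liver microsomes and NADPH, both 0.5 mg/mL final, over 16 hours at 37 C on p53RE-bla cells (4,000/well). Cytotoxicity measured by CellTiter-Glo luminescence, 30 min at room temperature.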

[8] = p53 small molecule agonists, cell-based qHTS assay with rat liver microsomes: qHTS cell viability counter screen (AID 1963580); further: nearly all actives have a fitted effect of over 45% in size
Procedure, shortened: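 Rat liver microsome (0.5 mg/mL final) and NADPH (0.5 mg/mL final) co-incubation with compounds for 16 h at 37 C on HCT-116 p53RE-bla cells; cytotoxicity taken from intracellular ATP luminescence.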

[9] = p53 small molecule agonists, cell-based qHTS assay: qHTS cell viability counter screen (AID 1963581); further: nearly all actives have a fitted effect of over 45% in size
Procedure, shortened: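 Viability was counter-screened in parallel with the p53 agonist reporter by measuring intracellular ATP luminescence in the same HCT-116 p53RE-bla wells after 16 h compound treatment at 37 C.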

[10] = p53 small molecule agonists, cell-based qHTS assay (AID 1963582; active means well fitted activation curve with a large enough effect in the signal ratio in the repeat runs, not every such curve was filed as active; the % refers to the signal ratio)
Procedure, shortened: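 Cells carrying a p53-responsive bla reporter are treated with test compounds for 16 h at 37 C; beta-lactamase activity is then detected with LiveBLAzer B/G FRET substrate after 2 h at room temperature.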

[11] = biological target: 5-hydroxytryptamine receptor 2A (Homo sapiens) (UniProt P28223); test: 5-hydroxytryptamine receptor 2A (HTR2A) small molecule antagonists, cell-based qHTS assay (AID 1963586); further: nearly all actives have a fitted effect of over 45% in size
Procedure, shortened: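 CHO cells stably expressing human HTR2A were plated for 18 h at 37 C, then loaded with calcium dye for 1 h. Compounds were preincubated 5 min at room temperature before DOI (4 nM solution) was added. Kinetic fluorescence was read for 3 min.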

[12] = biological target: 5-hydroxytryptamine receptor 2A (Homo sapiens) (UniProt P28223); test: 5-hydroxytryptamine receptor 2A (HTR2A) small molecule agonists, cell-based qHTS assay (AID 1963587); further: nearly all actives have a fitted effect of over 30% in size
Procedure, shortened: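 Kinetic calcium-flux fluorescence (2 min, 1 sec intervals) after compound addition in agonist mode. HTR2A-CHO cells were cultured 18 h, then dye-loaded 1 h at 37 C.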

[13] = biological target: Muscarinic acetylcholine receptor M1 (Homo sapiens) (UniProt P11229); test: Cholinergic receptor muscarinic 1 (CHRM1) small molecule antagonists, cell-based qHTS assay (AID 1963588); further: nearly all actives have a fitted effect of over 40% in size
Procedure, shortened: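 Compounds were tested at 15 concentrations in three independent runs. Dye-loaded CHRM1-CHO cells were exposed 5 min at room temperature before stimulation by acetylcholine added at 50nM. Intracellular calcium was read kinetically on FDSS for 3 min.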

[14] = biological target: Muscarinic acetylcholine receptor M1 (Homo sapiens) (UniProt P11229); test: Cholinergic receptor muscarinic 1 (CHRM1) small molecule agonists, cell-based qHTS assay (AID 1963589); further: nearly all actives have a fitted effect of over 35% in size
Procedure, shortened: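 Cells were plated and incubated 18 h at 37 C/5% CO2, loaded with calcium dye for 1 h at 37 C, then treated with compounds in DMSO. Fluorescence was recorded kinetically at 1 sec intervals.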

[15] = cAMP Responsive Elements (CRE) small molecule agonists, cell-based qHTS assay (AID 1963590)
Procedure, shortened: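 Cells carrying a CRE-driven beta-lactamase reporter (HEK 293T) are seeded, incubated overnight (18 h), and treated with test compounds for 3 h at 37 C; reporter activity is then detected with a FRET substrate after 2 h at room temperature.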

[16] = cAMP Responsive Elements (CRE) small molecule antagonists, cell-based qHTS assay (AID 1963591; active means well fitted inhibition curve with a large enough effect in the signal ratio in the repeat runs, not every such curve was filed as active; the % refers to the signal ratio)
Procedure, shortened: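 Cells (CRE-bla HEK 293T, DMEM with 10% dialyzed FBS and 25 mM HEPES) are seeded and incubated 18 h. Compounds are added with NKH477 agonist at 0.25 uM final for 3 h, then FRET substrate for 2 h.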

[17] = biological target: Beta-2 adrenergic receptor (Homo sapiens) (UniProt P07550); test: Adrenergic beta2 receptor (ADRB2) small molecule antagonists, cell-based qHTS assay (AID 1963592); further: series mostly up to about 92 µM; nearly all actives have a fitted effect of over 50% in size
Procedure, shortened: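 Assay format: CHO-ADRB2 cells, 18-20hr seeding at 37C/5% CO2, then compound plus 1nM isoproterenol agonist mix for 0.5hr RT. Homogeneous time-resolved fluorescence cAMP detection after 1hr, expressed as 665/615 nm ratio.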

[18] = biological target: D(2) dopamine receptor (Homo sapiens) (UniProt P14416); test: Dopamine D2 receptor (DRD2) small molecule agonists, cell-based qHTS assay (AID 1963594); further: nearly all actives have a fitted effect of over 35% in size
Procedure, shortened: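 cAMP accumulation in DRD2-HEK293 cells measured by HTRF after 1 h detection; compounds added 10 min before NKH477 (200nM […]) forskolin-analogue stimulation, 30 min at room temperature, with Ro20-1724 present at 0.1 mM final.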

[19] = biological target: D(2) dopamine receptor (Homo sapiens) (UniProt P14416); test: Dopamine D2 receptor (DRD2) small molecule antagonists, cell-based qHTS assay (AID 1963595; active means well fitted inhibition curve with a large enough effect in the signal ratio in the repeat runs, with a control signal flat; the % refers to the signal ratio)
Procedure, shortened: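 Cells were plated and grown for 24 h at 37 °C. Ro20-1724 (0.1 mM final) went in first, then compound for 10 min. NKH477 (200 nM) with quinpirole (12 nM) followed for 30 min at RT, then HTRF detection reagents for 1 h.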

Measured: Potency

Sequence of Gonadotropin-releasing hormone receptor (Homo sapiens) (P30968 whole entry, looked up): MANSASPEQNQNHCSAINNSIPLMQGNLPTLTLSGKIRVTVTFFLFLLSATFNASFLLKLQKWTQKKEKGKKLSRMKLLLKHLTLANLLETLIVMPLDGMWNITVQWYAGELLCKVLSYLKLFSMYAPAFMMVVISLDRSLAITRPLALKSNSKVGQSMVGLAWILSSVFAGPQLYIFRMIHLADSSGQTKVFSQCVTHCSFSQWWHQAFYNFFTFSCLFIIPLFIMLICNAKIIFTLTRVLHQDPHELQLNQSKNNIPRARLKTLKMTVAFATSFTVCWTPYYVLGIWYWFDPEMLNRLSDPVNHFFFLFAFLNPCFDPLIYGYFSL
Sequence of 5-hydroxytryptamine receptor 2A (Homo sapiens) (P28223 whole entry, looked up): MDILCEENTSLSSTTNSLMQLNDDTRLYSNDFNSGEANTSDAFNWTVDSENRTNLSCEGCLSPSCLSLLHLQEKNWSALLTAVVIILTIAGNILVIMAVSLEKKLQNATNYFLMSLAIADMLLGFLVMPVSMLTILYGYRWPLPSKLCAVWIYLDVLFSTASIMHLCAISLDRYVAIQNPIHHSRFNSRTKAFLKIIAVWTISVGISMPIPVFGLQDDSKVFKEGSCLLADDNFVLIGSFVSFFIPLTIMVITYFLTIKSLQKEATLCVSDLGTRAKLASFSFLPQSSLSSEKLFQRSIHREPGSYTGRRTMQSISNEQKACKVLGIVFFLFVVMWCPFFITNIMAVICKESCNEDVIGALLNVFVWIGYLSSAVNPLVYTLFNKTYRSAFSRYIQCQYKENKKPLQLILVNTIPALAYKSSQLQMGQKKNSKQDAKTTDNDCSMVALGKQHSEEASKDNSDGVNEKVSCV
Sequence of KiSS-1 receptor (Homo sapiens) (Q969F8 whole entry, looked up): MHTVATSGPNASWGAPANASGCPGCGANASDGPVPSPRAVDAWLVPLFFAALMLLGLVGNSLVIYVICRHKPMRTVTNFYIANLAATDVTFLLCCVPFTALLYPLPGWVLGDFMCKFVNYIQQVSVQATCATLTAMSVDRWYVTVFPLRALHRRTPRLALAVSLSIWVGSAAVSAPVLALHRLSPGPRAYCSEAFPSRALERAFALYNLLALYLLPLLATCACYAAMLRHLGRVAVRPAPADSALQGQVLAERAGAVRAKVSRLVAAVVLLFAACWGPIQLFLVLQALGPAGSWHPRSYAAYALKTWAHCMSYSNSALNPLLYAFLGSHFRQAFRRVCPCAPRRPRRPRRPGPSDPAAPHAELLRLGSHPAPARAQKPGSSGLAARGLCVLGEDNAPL
Sequence of Muscarinic acetylcholine receptor M1 (Homo sapiens) (P11229 whole entry, looked up): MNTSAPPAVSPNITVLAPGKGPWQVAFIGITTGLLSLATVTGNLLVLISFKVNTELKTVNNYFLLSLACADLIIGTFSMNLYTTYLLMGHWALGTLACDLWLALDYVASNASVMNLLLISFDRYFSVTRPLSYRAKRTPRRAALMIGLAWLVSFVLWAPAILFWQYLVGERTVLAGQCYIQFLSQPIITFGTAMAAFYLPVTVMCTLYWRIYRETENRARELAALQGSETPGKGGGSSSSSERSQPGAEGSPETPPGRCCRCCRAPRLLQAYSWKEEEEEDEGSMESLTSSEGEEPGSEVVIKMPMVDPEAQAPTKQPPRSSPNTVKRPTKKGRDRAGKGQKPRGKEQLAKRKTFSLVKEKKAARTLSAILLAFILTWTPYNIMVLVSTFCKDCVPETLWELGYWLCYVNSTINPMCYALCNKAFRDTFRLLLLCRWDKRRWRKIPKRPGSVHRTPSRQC
Sequence of D(2) dopamine receptor (Homo sapiens) (P14416 whole entry, looked up): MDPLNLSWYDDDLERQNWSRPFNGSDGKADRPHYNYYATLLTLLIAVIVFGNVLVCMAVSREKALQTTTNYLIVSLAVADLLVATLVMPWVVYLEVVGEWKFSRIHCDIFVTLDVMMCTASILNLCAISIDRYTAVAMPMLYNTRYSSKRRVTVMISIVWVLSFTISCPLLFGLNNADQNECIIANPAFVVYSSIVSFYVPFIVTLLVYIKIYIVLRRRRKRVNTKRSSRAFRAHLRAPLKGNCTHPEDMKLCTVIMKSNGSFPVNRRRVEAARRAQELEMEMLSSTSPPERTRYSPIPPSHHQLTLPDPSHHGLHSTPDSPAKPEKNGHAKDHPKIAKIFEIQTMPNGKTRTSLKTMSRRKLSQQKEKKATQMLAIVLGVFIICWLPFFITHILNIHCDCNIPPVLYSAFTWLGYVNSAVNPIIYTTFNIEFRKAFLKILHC
Sequence of Beta-2 adrenergic receptor (Homo sapiens) (P07550 whole entry, looked up): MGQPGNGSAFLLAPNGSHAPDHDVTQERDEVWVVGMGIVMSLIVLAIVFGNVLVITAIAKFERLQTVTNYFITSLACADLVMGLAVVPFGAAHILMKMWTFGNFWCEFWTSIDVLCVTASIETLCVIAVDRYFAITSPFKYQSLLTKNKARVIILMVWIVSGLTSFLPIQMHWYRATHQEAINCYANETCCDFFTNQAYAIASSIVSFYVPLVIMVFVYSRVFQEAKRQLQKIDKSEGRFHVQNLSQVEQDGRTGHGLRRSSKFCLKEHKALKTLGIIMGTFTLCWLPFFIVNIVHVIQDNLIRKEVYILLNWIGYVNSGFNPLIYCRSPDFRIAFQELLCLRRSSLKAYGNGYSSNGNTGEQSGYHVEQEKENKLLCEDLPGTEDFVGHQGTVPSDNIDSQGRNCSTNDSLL

[Cl][Eu]([Cl])[Cl]
inactive: [1] | [2] | [3] | [4] | [5] | [6] | [7] | [8] | [9] | [10] | [11] | [12] | [13] | [14] | [15] | [16]

CCCCCCCCCCCCCC
inactive: [1] | [2] | [3] | [4] | [5] | [6] | [7] | [8] | [9] | [10] | [11] | [12] | [13] | [14] | [15] | [16] | [17] | [18] | [19]

CCN(CC)C(=O)C1CN2CCc3cc(OC)c(OC)cc3C2CC1OC(C)=O (centres undefined)
inactive: [1] | [2] | [3] | [4] | [5] | [6] | [7] | [8] | [9] | [10] | [11] | [12] | [13] | [14] | [15] | [16] | [17] | [18] | [19]
